Assay [1] is described as follows: Tanguay_ZF_120hpf_PE_legacy: (Legacy) Oregon State University Tanguay Lab 120 Hour Post-fertilization zebrafish Assay for Pericardial Edema (AID 2283640). Put shortly: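 Static waterborne exposure, 5D wild-type embryos, 28C, to 120 hpf; final DMSO 0.64% (vol/vol). Binary PE call at 120 hpf by brightfield; fitted upward vs DMSO baseline. 5uM trimethyltin chloride as positive control.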

The nature of assay [2]: Tanguay_ZF_120hpf_BRAI_legacy: (Legacy) Oregon State University Tanguay Lab 120 Hour Post-fertilization zebrafish Assay for Brain Malformation (AID 2283641). Put shortly:
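Read-out: binary brain morphology call at 120 hpf (brightfield), fitted in gain-of-signal direction vs DMSO. Wild-type Tropical 5D embryos, static exposure, 28C, 0.64% DMSO final; 5uM trimethyltin chloride as positive control.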

Assay [3] is described as follows: Tanguay_ZF_120hpf_SOMI_legacy: (Legacy) Oregon State University Tanguay Lab 120 Hour Post-fertilization zebrafish Assay for Somite Malformation (AID 2283647). Put shortly: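 Binary brightfield scoring of somite defects at 120 hpf in 5D wild-type larvae; one dechorionated embryo per well, static exposure from 6 hpf, 28C, sealed and dark. Final DMSO 0.64%; trimethyltin chloride 5uM positive control.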

Assay [4] can be described thus: Tanguay_ZF_120hpf_PFIN_legacy: (Legacy) Oregon State University Tanguay Lab 120 Hour Post-fertilization zebrafish Assay for Pectoral Fin Malformation (AID 2283648).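 Also: each larva judged yes or no for fin defect by brightfield with dead larvae skipped.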 The gist of the method:
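Dechorionated Tropical 5D wild-type zebrafish embryos, one per well, statically exposed from 6 to 120 hpf at 28C with 0.64% DMSO final. Pectoral fin malformation scored present/absent by brightfield at 120 hpf; not scored in dead embryos.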

Assay [5] can be described thus: Tanguay_ZF_120hpf_CFIN_legacy: (Legacy) Oregon State University Tanguay Lab 120 Hour Post-fertilization zebrafish Assay for Caudal Fin Malformation (AID 2283649). Put shortly: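 Dechorionated 5D wild-type zebrafish, static exposure 6–120 hpf, 28C, sealed and dark, 0.64% v/v DMSO final. Binary fin-malformation call at 120 hpf, brightfield; gain of signal vs DMSO baseline.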

Assay [6] in a line: Tanguay_ZF_120hpf_PIG_legacy: (Legacy) Oregon State University Tanguay Lab 120 Hour Post-fertilization zebrafish Assay for Pigmentation Malformation (AID 2283650). The gist of the method: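 Dechorionated Tropical 5D wild-type embryos, one per well from 6 hpf, statically exposed at 28C in the dark until 120 hpf, 0.64% DMSO final. Pigmentation scored present/absent by brightfield microscopy; dead embryos not scored; fitted versus DMSO.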

Assay [7] can be described thus: Tanguay_ZF_120hpf_CIRC_legacy: (Legacy) Oregon State University Tanguay Lab 120 Hour Post-fertilization zebrafish Assay for Circulatory Malformation (AID 2283651). Put shortly:
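Read-out: presence or absence of circulatory malformation at 120 hpf, scored by brightfield microscopy, fitted in the gain-of-signal direction against DMSO baseline. Wild-type 5D larvae were exposed from 6 hpf after enzymatic chorion removal.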

Assay [8] can be described thus: Tanguay_ZF_120hpf_SWIM_legacy: (Legacy) Oregon State University Tanguay Lab 120 Hour Post-fertilization zebrafish Assay for Swim Bladder Malformation (AID 2283654).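 Also: swim bladder malformation in each larva scored yes or no under brightfield.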 Put shortly:
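Dechorionated wild-type Tropical 5D zebrafish embryos, one per well from 6 hpf, were statically exposed at 28C until 120 hpf in 0.64% DMSO. Swim bladder malformation scored as present/absent by brightfield microscopy; not scored in dead larvae.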

Assay [9] in a line: Tanguay_ZF_120hpf_TRUN_legacy: (Legacy) Oregon State University Tanguay Lab 120 Hour Post-fertilization zebrafish Assay for Truncated Body (AID 2283655). The gist of the method: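 Whole-embryo zebrafish screen: dechorionated 5D embryos, static exposure 6–120 hpf, 28C, sealed foil-covered plates, 0.64% DMSO. Binary truncation call; gain of signal versus DMSO baseline.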
Read-out in assay [10]: Broad substrate specificity ATP-binding cassette transporter ABCG2 (Homo sapiens) (UniProt Q9UNQ0)
Briefly: CLD_ABCG2_6hr: CellzDirect (CLD) Gene Expression Assay for ABC Transporter (ABCG2) at 6 hours (AID 2283660). The gist of the method:
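Primary human hepatocytes dosed daily with chemicals at multiple concentrations (0.2% DMSO vehicle), harvested 6 h after dosing. ABCG2 mRNA induction read by quantitative nuclease protection assay (qNPA) chemiluminescence; gain of signal fitted against DMSO baseline.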

Read-out in assay [11]: xenobiotic metabolism (CYP1A1), CYP1A1 (gene 1543)
As to the kind of experiment: CLD_CYP1A1_6hr: CellzDirect (CLD) Gene Expression Assay for xenobiotic metabolism (CYP1A1) at 6 hours (AID 2283661). Put shortly:
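Primary human hepatocytes from two donors, compound versus 0.2% DMSO vehicle. CYP1A1 mRNA measured 6 h after dosing by quantitative nuclease protection assay with chemiluminescent read-out; induction fitted relative to DMSO, cytotoxicity flagged by microscopy.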

Read-out in assay [12]: solute carrier (SLC22A6), SLC22A6 (gene 9356)
As to the kind of experiment: LTEA_HepaRG_SLC22A6: Life Technologies and Expression Analysis (LTEA) Assay for solute carrier (SLC22A6) using HepaRG (AID 2283653; active = hit-call score of the fitted dose curve at least 0.9, where 1 is the maximum; inactive = score below 0.9). The note with it: mRNA level, 48 h; actives raise or lower the signal. The gist of the method: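 HepaRG, human liver line; 48 h chemical exposure; 8-pt half-log series from 100 uM in 0.5% DMSO, duplicate wells. Readout: TaqMan qRT-PCR of SLC22A6 mRNA, housekeeping-normalised; bidirectional curve fit vs DMSO baseline.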

Read-out in assay [13]: solute carrier (SLC10A1), SLC10A1 (gene 6554)
Briefly: LTEA_HepaRG_SLC10A1: Life Technologies and Expression Analysis (LTEA) Assay for solute carrier (SLC10A1) using HepaRG (AID 2283657; active = hit-call score of the fitted dose curve at least 0.9, where 1 is the maximum; inactive = score below 0.9). To be noted: mRNA level, 48 h; actives raise or lower the signal. The gist of the method:
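HepaRG cells (single lot) exposed 48 h in serum-free induction medium, 8-point half-log series from 100 uM top in 0.5% DMSO, duplicate. SLC10A1 mRNA by qRT-PCR normalised to ACTB, GAPDH, POLR2A; bidirectional fit versus DMSO.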

Read-out in assay [14]: matrix metalloproteinase-1 (MMP1), MMP1 (gene 4312)
Briefly: LTEA_HepaRG_MMP1: Life Technologies and Expression Analysis (LTEA) Assay for matrix metalloproteinase-1 (MMP1) using HepaRG (AID 2283658; active = hit-call score of the fitted dose curve at least 0.9, where 1 is the maximum; inactive = score below 0.9). To be noted: mRNA level, 48 h; actives raise or lower the signal. Put shortly: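 MMP1 transcript read by TaqMan qRT-PCR (Fluidigm array) after 48 h chemical exposure of HepaRG cells in serum-free induction medium. Eight-point half-log series, top 100 uM, 0.5% DMSO vehicle. Bidirectional curve fit against DMSO baseline.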

Assay [15] deals with Thyroperoxidase (TPO), gene 54314. As to the kind of experiment: CCTE_Simmons_AUR_rTPO: CCTE's Amplex UltraRed Assay for Thyroperoxidase (TPO) Inhibition, Simmons Lab (AID 2283662).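 Also: potency for loss of signal meaning inhibition of peroxidase activity.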 Put shortly:
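Cell-free peroxidase activity assay using rat thyroid gland microsomes with excess H2O2 (300 uM) and 25 uM Amplex UltraRed. Compounds tested from 5 nM to 87.5 uM; fluorescence measured after 30 min at 37C, analysed relative to DMSO baseline.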

Inconclusive results are not listed. Calls of active or inactive are those of the source. The calls were made as follows, unless noted: active = hit-call score of the fitted dose curve at least 0.9, where 1 is the maximum; inconclusive = response in the unintended direction; inactive = score below 0.9.

Sequence of Broad substrate specificity ATP-binding cassette transporter ABCG2 (Homo sapiens) (Q9UNQ0 whole entry, looked up): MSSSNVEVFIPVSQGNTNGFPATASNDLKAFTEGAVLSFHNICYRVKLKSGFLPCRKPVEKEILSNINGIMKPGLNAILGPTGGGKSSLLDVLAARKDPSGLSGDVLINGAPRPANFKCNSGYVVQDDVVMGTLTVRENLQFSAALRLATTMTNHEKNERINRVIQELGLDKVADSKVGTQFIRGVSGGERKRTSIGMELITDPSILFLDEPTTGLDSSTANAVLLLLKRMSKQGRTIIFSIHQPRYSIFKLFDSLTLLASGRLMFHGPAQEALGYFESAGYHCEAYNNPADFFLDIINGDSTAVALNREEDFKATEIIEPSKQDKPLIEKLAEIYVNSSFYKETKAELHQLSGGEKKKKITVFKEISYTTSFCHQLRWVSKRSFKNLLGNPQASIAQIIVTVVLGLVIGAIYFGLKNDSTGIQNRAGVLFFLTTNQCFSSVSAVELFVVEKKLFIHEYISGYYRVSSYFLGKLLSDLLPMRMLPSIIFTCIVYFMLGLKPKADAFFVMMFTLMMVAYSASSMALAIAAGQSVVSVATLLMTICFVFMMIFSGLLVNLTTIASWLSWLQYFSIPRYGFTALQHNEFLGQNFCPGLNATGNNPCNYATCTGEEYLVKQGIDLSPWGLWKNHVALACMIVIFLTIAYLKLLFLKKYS

With `COC(=O)c1ccc(I)cc1S(=O)(=O)NC(=O)Nc1nc(C)nc(OC)n1`, the molecule was called inactive in assay [1], in [2], in assay [3], in assay [4], in [5] and in assay [6]. Besides, the call in assay [7], in assay [8], in assay [9], in assay [10] and in assay [11] was inactive.

Turning to `CCC(O)=C1C(=O)CC(C(=O)O)CC1=O` (stereo not drawn), in [10], the call was inactive.

For `CCOC(=O)[C@H](C)Oc1ccc(Oc2nc3ccc(Cl)cc3o2)cc1`, the molecule was called inactive in assay [10].

For the molecule `CCCN(CCC)C(=O)SCC`, the molecule was classed as inactive in assay [1], in assay [2], in assay [3], in assay [4], in assay [5] and in [6]. Also, the result in assay [8], in [9] and in assay [10] was inactive.

In the case of `CCSC(=O)N(CC(C)C)CC(C)C`, the result in assay [1], in [2], in assay [3], in assay [4], in assay [5] and in [6] was inactive. Moreover, the result in assay [8], in assay [9] and in [10] was inactive.

Turning to `CCOC(=O)NCCOc1ccc(Oc2ccccc2)cc1`, the outcome in assay [1], in [2], in assay [4], in [5], in [6] and in assay [7] was inactive. The result in assay [8] was inactive.

On to `CCCCC(CC)COC(=O)c1ccccc1C(=O)O` (stereo not drawn), for which the outcome in [1], in assay [2], in assay [6], in assay [7], in assay [8] and in assay [9] was inactive. Moreover, the molecule was called inactive in assay [10].

Take `COCCO`: the molecule was classed as inactive in [1], in assay [3], in [4], in assay [5], in [6] and in assay [7]. Also, the molecule was classed as inactive in [12], in assay [8], in [9], in assay [13], in assay [14] and in assay [10].

On to `O=C(c1ccc(O)cc1O)c1ccc(O)cc1O`, for which the molecule was called inactive in assay [1], in assay [2], in assay [3], in assay [4], in assay [5] and in [7]. Further, the call in assay [9] was inactive. For the same molecule, the AC50 in assay [15] was 190 nM (active).

In the case of `CC(C)CCCCCCc1ccc(O)cc1`, the molecule was called inactive in assay [1], in assay [2], in assay [3], in assay [4], in assay [5] and in assay [6]. Further, the call in assay [7], in assay [8] and in assay [9] was inactive. In addition, the AC50 in assay [15] was 20600 nM (active).

On to `CCCCCCC(C)OC(=O)COc1nc(F)c(Cl)c(N)c1Cl` (stereo not drawn), for which the molecule was called inactive in [1], in assay [2], in assay [3], in assay [4], in [7] and in assay [12]. The call in assay [8], in assay [13], in assay [14] and in assay [10] was inactive.

`COC(=O)c1c(Cl)nn(C)c1S(=O)(=O)NC(=O)Nc1nc(OC)cc(OC)n1`: the result in assay [10] was inactive.

Take `CCCOC(=O)NCCCN(C)C`: the outcome in assay [1], in assay [2], in assay [3], in [4], in [5] and in assay [6] was inactive. Also, the molecule was called inactive in assay [7], in [8], in [10] and in [11].

With `CCCCC(CC)CN1C(=O)C2C3C=CC(C3)C2C1=O` (stereo not drawn), the call in assay [1], in [2], in assay [3], in assay [4], in assay [5] and in assay [6] was inactive. Also, the molecule was called inactive in [8], in [9] and in assay [10].

For `CCOC(=O)c1ccc(O)cc1`, the result in assay [1], in [2], in [4], in assay [5], in [6] and in assay [7] was inactive. Besides, the molecule was classed as inactive in [8] and in assay [9].

On to `CSC(=O)c1cccc2nnsc12`, for which the call in assay [1], in assay [2], in [3], in [4], in [5] and in assay [6] was inactive. For the same molecule, the molecule was classed as inactive in assay [7], in assay [8] and in assay [9]. Besides, the AC50 in assay [15] was 303 nM (active).

For `CCOC(=O)COc1cc(-n2ncc(C(F)(F)F)c(C)c2=O)c(F)cc1Cl`, the molecule was classed as inactive in assay [1], in assay [3], in assay [4], in assay [5], in assay [6] and in assay [7]. Further, the molecule was classed as inactive in assay [8] and in [9].

Consider `C[C@]12CC[C@@H]3c4ccc(O)cc4C[C@@H](CCCCCCCCCS(=O)CCCC(F)(F)C(F)(F)F)[C@H]3[C@@H]1CC[C@@H]2O` (stereo partly drawn), for which the result in [2], in assay [3], in assay [4], in assay [6], in assay [7] and in assay [8] was inactive. Moreover, the call in [9] was inactive.
